Screening results from PubChem.
Shown are actives, neighbours in structure and some others; about 3.4% of the full set was active somewhere.
Ecoli rRNA inh = inhibitors of bacterial rRNA selective over humanized ribosomes. E. coli WT GFP vs humanized-ribosome RFP mutants, fluorescence, 24 h; stronger effect = lower value; DMSO median 0, no signal -100. GFP signal change (wild-type ribosome), % (no concentration beside the values). 350,000 tested, 1.6% active;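 active = significant combined selectivity score with lowered wild-type GFP, culture density cut under 30%, mutant RFP and density less affected; inactive = any of these conditions unmet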
PAX8 inh HTS = inhibitors of PAX8 transcriptional activity in RMG-I cells. RMG-I TPO-luciferase reporter, SteadyGlo, 24 h. inhibition, % at 12.6 µM. 360,000 tested, 1.2% active. AID 652154;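 active = mean replicate inhibition at least 60% with every replicate also reaching 60%; inconclusive = only one of the two criteria is met; inactive = mean below 60% and not all replicates reaching 60%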;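 also: luciferase light reporting Pax8 driven TPO promoter activity; plate controls were median of neutral control wells for no effect and mitoxantrone controls for full effect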
SIRT5 block = blocks human SIRT5 desuccinylation of peptide | 330,000 tested, 1.1% active | inhibition, % at 15 µM | AID 652115 | Purified SirT5, succinyl-peptide AMC, trypsin-coupled fluorescence | Q9NXA8; in the data active = inhibition above about 15%; inconclusive = no clear call, values can overlap the other calls
Target sequence (Q9NXA8 whole entry, looked up): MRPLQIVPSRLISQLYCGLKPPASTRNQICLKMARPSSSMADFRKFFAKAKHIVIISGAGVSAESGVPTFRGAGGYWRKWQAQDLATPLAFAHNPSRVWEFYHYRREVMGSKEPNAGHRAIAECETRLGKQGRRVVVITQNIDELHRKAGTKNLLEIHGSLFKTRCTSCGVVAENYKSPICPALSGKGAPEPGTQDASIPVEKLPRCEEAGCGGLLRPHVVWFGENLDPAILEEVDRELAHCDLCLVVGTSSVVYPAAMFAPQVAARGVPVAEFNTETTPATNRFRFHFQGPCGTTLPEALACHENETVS
PGC1a acetyl inh = modulators of PGC1a acetylation | U2OS PGC1a acetylation, AlphaScreen anti-acetyl-lysine; with virally co-expressed GCN5 acetyltransferase | inhibition, % at 15.6 µM | 350,000 tested, 0.17% active | AID 651687;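 active = every replicate shows inhibition of at least 40%; inconclusive = mean inhibition at least 40% but some replicate below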;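 also: 0% = neutral control wells and 100% = positive control wells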
EWS-Fli block = inhibitors of EWS/Fli oncoprotein transcriptional activity | inhibition, % at 12.6 µM | 350,000 tested, 0.67% active | AID 651661 | A673 NR0B1-luciferase reporter, viability-normalised;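 active = mean inhibition of at least 50% after viability correction, with every replicate also passing that limit; inconclusive = mean reaches 50% but only one of two replicates passes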;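 also: firefly luciferase signal divided by Alamar Blue viability fluorescence both relative to DMSO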
LGR2 antag = blocks bursicon-induced cAMP signaling via Drosophila LGR2 | HEK293 LGR2, CRE-luciferase, bursicon-stimulated, 4 h | inhibition, % at 9.99 µM | 380,000 tested, 0.35% active;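 active = drop in luminescence signal, shown as inhibition above about 50% in the replicate tests, limit read from the data, passing the limit was not always enough; inconclusive = probably only some replicates passing the limit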;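 also: agonist challenge used bursicon conditioned medium at about half maximal strength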
AID977621 = wild-type E. coli growth inhibition versus H69 humanized strain – H69 mutant RFP, wild-type GFP, cherry-pick, dose response; shares compounds with Ecoli rRNA inh; fluorescence, 24 h; activity change, negative = inhibition at 50 µM; 1,900 tested, under 10 active; AID 977621;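 active = Wild-type ribosome reporter drop at least double the humanized mutant ribosome reporter drop, growth loss under a set limit; inconclusive = no clear call, values can overlap the other calls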;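 also: wild-type GFP and H69 mutant RFP strains grown together 50/50 in each well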
AID977628 = growth of wild-type and h24-humanized E. coli strains – h24 mutant RFP vs wild-type GFP, cherry-pick, dose response. shares compounds with Ecoli rRNA inh. E. coli WT GFP strain growth, fluorescence, 24 h. activity change, negative = inhibition at 50 µM. 1,900 tested, under 10 active;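 active = compound lowering the normal-ribosome reporter at least twice as much as the humanized-ribosome reporter, growth loss under a set limit; inconclusive = no clear call, values can overlap the other calls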;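 also: wild-type GFP and h24 humanized RFP strains co-cultured 1 to 1 per well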
* marks the source's active call; other numbers are inactive results; ? = inconclusive; / = not tested or not shown; ! = not confirmed by another sample.

SMILES	Ecoli rRNA inh	PAX8 inh HTS	SIRT5 block	PGC1a acetyl inh	EWS-Fli block	LGR2 antag	AID977621	AID977628
COc1cccc(C#Cc2ccc([C@H]3[C@H]4CN(S(=O)(=O)c5ccccc5C)CC(=O)N4[C@H]3CO)cc2)c1	4	26	/	7	2	5	/	/
O=C(NCCCn1ccnc1)c1sc2cc([N+](=O)[O-])ccc2c1Cl	-16*	-45	0	5	-29	-13	-17	-18
COCC(=O)Nc1ccc2c(c1)C(=O)N(C)C[C@H](OC)[C@@H](C)CN(Cc1cccc(F)c1)[C@@H](C)CO2	0	4	-3	-10	1	-4	/	/
COC1=CC(=Cc2c(N)n3nc(CC(=O)N4CCOCC4)sc3nc2=O)C=C(OC)C1=O	15	-18	15	14	8	-1	/	/
CC(C)N=C(N)N=C(N)Nc1ccc(Cl)cc1	2	-11	-2	-37	-9	-10	/	/
N#Cc1ccc(/C=C\c2nccc3c2[nH]c2ccccc23)cc1	14	20	0	10	9	-3	/	/
CNC[C@H]1Oc2ccc(NC(=O)NC(C)C)cc2CC(=O)N(C)C[C@@H]1C	3	/	/	/	/	/	/	/
C[C@H]1CN([C@@H](C)CO)S(=O)(=O)c2ccc(-c3ccc(F)cc3)cc2O[C@@H]1CN(C)C(=O)C1CCCCC1	-9	/	12	3	11	14	/	/
O=C1CN(Cc2ccccc2)C[C@@H]2[C@H](c3ccc(Br)cc3)[C@@H](CO)N12	-1	-10	-3	0	4	4	/	/
C[C@H](CO)N1C[C@H](C)[C@H](CN(C)C)Oc2cc(C#Cc3cccnc3)ccc2S1(=O)=O	10	/	0	5	-9	-3	/	/
Cc1ccc(NC(=O)C2CCN(S(=O)(=O)c3ccc4c(c3)NC(=O)CO4)CC2)cc1	-18*	0	-10	-10	/	12	/	-17
Cc1ccccc1-c1ccc([C@@H]2[C@@H](CO)N3CCCCN(C(=O)Nc4ccc(F)cc4)C[C@@H]23)cc1	-38*	26	15*	-8	1	16	/	?
O=C(CSCc1ccc(Br)cc1)NCc1ccccn1	-19*	14	2	1	-1	-1	1.9	0.69
O=C1CC(Sc2nnc(-c3ccccc3O)o2)C(=O)N1c1ccccc1 (centres undefined)	-14	/	-1	-86	29	1	/	/
CCCN(C)C[C@H]1OCCCC[C@@H](C)Oc2ccc(NC(=O)NC(C)C)cc2C(=O)N([C@@H](C)CO)C[C@H]1C	2	-9	2	-1	/	4	/	/
CC(C)NC(=O)N1[C@H](CO)[C@@H](c2ccccc2)C12CN(C(=O)Cc1ccccc1)C2	-1	-1	1	-6	3	6	/	/
Cc1ccc(NC(=O)C[n+]2cc(-c3ccccc3)n3c2CCC3)c(C)c1	-21*	-3	-3	4	?	/	?	?
O=C(CCCOc1ccc(Cl)cc1Cl)Nc1ccccc1C(=O)O	-30*	-88	-5	10	-111	-36	-15	/
O=C(O)CCN(Cc1ccccc1)S(=O)(=O)c1ccc(Cl)cc1F	-20*	-6	0	7	5	-7	-5.9	?
COCC(=O)Nc1ccc2c(c1)C(=O)N(C)C[C@@H](OC)[C@H](C)CN(C(C)=O)[C@H](C)CO2	3	/	1	1	-7	13	/	/
CC(=O)N1CC2(C1)[C@H](c1ccc(-c3cccc(F)c3)cc1)[C@H](CO)N2CC1CCOCC1	-2	16	-1	-20	5	3	/	/
COc1ccc(S(=O)(=O)Nc2cccc3c2O[C@@H](CN(C)Cc2ccc(Cl)c(Cl)c2)[C@@H](C)CN([C@@H](C)CO)C3=O)cc1	-3	/	/	-5	0	-21	/	/
COc1ccc(CN2CCC3CC2c2cc(Cl)ccc23)cc1 (centres undefined)	-21*	8	-4	9	2	10	?	?
FC(F)Oc1ccc(C2=Nn3c(nnc3-c3ccccc3Cl)SC2)cc1OCC1CC1	4	4	/	10	18	-13	/	/
CC1CCCN(C(=O)C(C)Nc2cc(Cl)ccc2N2CCOCC2)C1 (centres undefined)	-29*	22	2	/	-3	-36	?	/
SMILES	Ecoli rRNA inh	PAX8 inh HTS	SIRT5 block	PGC1a acetyl inh	EWS-Fli block	LGR2 antag	AID977621	AID977628
O=C(c1cc(COc2ccc(F)cc2Cl)on1)N1CCc2ccccc2C1	8	1	-2	/	-1	-15	/	/
COc1ccc(C#Cc2ccc3c(c2)O[C@@H](CN(C)C(=O)NC2CCCCC2)[C@H](C)CN([C@@H](C)CO)S3(=O)=O)cc1	3	/	-3	-10	11	-9	/	/
Cc1cc(C)nc(SCc2cn3c(C)cccc3n2)n1	-19*	3	-7	7	-3	-4	/	?
CN1c2ccc(Cl)cc2C(=O)NC1C1CC=CCC1 (centres undefined)	-23*	-6	-6	2	-1	-10	-2.7	/
CCC(=O)N1CC2(C1)[C@H](c1ccccc1)[C@@H](CO)N2Cc1ccccc1OC	1	/	5	0	5	6	/	/
COC(=O)c1cccc(CN2C(=O)SC(Nc3ccc(C)cc3)C2=O)c1 (centres undefined)	-16*	-2	4	/	6	3	-20	?
O=C(COC(=O)[C@@H]1CCCN1S(=O)(=O)c1ccccc1F)c1ccccc1	-16*	13	-4	/	8	0	-6.6	?
Fc1ccc(-c2cn(-c3ccccc3)c3[n+]2CCS3)cc1	12	3	-1	/	11	-5	/	/
COc1cc(C(=O)NCCc2c[nH]c3ccccc23)ccc1OCc1c(C)noc1C	-38*	7	1	-2	26	3	-13	?
O=c1[nH]nc(SCc2ccccc2)n1C1CC2C=CC1C2 (centres undefined)	-35*	-16	-2	/	18	11	-23	?
COc1ccc(NC(=O)c2ccc(-c3ccc([N+](=O)[O-])cc3)o2)cc1	-26*	-10	-1	-5	-4	-5	/	?
CCOCCCNCc1ccc(OC)cc1	/	/	/	8	/	-2	/	/
COc1ccc(NC(=O)Nc2ccc3c(c2)C(=O)N([C@H](C)CO)C[C@H](C)[C@@H](CN(C)Cc2ccc(-c4ccccc4)cc2)O3)cc1	-2	/	10	-22	2	9	/	/
CN1C(=O)c2cc(NC(=O)c3cccc(F)c3)ccc2OC[C@H]2O[C@@H](CC(=O)NCC3CCCCC3)CC[C@@H]21	-25*!	1	-1	/	-3	-18	-8.6	-0.17
COc1cc2c(cc1OC)C(C)N(C(=O)c1c(C)noc1C)CC2 (centres undefined)	2	13	-3	-9	-3	/	/	/
Cc1ccc(C(=O)NCc2ccccc2)c(F)c1F	-18*	-67	-2	/	-30	-38	-10	3.7
